Screens as filed in PubChem.
Only some compounds are listed: those with a hit (about 2.9% of all), similar ones and a draw of the others.
Nrf2 block: inhibitors of Nrf2 signaling; A549 ARE-Fluc reporter, luciferase luminescence, 18-24 h; Potency, µM (titrated, usually from 46 µM), most hits filed as inhibitors; hit rate 2.1% among 360,000; AID 504444; also: nearly all actives have a fitted effect of over 60% in size
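Nrf2 activity is the BugLite luminescence, read 15 min after reagent at room temperature, following CellTiter-Fluor cytotoxicity readout (30 min, 37C). Compound titrations were applied for 18-24 h to 5000 A549 ARE_Fluc cells/well in 5% FBS OPTI-MEM.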
S2 tox: viability counter-screen for ATXN expression inhibitors; S2 cells (HEK-293 line with an ATXN2-luciferase reporter) viability, CellTiter-Fluor protease fluorescence, 24 h; Potency, µM (series often up to 56.7 µM), most hits filed as cytotoxic; hit rate 0.49% among 400,000; also: nearly all actives have a fitted effect of over 40% in size
ATXN2 expr inh: ATXN2 expression inhibition; Potency, µM (doses to about 57 µM), actives largely listed as inhibitors; hit rate 0.72% among 360,000; HEK-293 ATXN2-luciferase reporter, luminescence, 24 h; also: nearly all actives have a fitted effect of over 55% in size
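qHTS (up to 57 uM final) was run with 24 h compound exposure of reporter cells at 37 °C. Each well was multiplexed: SteadyGlo luminescence measured ATXN2-luciferase expression after a fluorogenic Gly-Phe-AFC viability readout (25 uM final).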
Nrf2 ARE act: Nrf2 pathway activation. AREc32 ARE-luciferase reporter (MCF7-derived line), luminescence, 24 h. Potency, µM (doses to about 46.1 µM), actives largely listed as activators. hit rate 0.31% among 410,000; also: nearly all actives have a fitted effect of over 65% in size
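AREc32 cells carrying an ARE-driven firefly luciferase, 1000 cells/well in OPTI-MEM with 5% FBS, dosed after overnight attachment and incubated 24 hr at 37 deg C. Steady-Glo luminescence read after 30 min at RT.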
A549 tox: counter-screen for Nrf2 inhibitors: cytotoxicity in A549 cells. A549 ARE-Fluc cells, CellTiter-Fluor viability, 18-24 h. Potency, µM (series often up to 46 µM), hits mostly inhibitors. hit rate 0.16% among 390,000. AID 504648
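Cytotoxicity counterscreen: CellTiter-Fluor fluorescence was measured in A549 ARE_Fluc cells after 18-24 h of compound exposure in a concentration series. The subsequent BugLite luminescent read reports ARE-luciferase activity.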
Numbers stand for hits; n = inactive; u = inconclusive; x = not tested or not shown; ! = not active in a repeat; [ ] = dose if it differs, or a comment. Calls follow the shape of the dose curve; as a rule, active = well fitted curve in the direction sought with a large enough effect; inconclusive = small, poorly fitted or top-dose-only effect, or another doubt; inactive = no such curve, though single readings can be large; an effect the other way counts as inactive or inconclusive.

SMILES | Nrf2 block | S2 tox | ATXN2 expr inh | Nrf2 ARE act | A549 tox
CCC(=NCc1cc(OC)cc(OC)c1)c1c(O)[nH]c(=O)[nH]c1=O | u | u | x | n | n
CC(C)CC(N)c1csc(NC(=O)Nc2ccccc2-c2ccccc2)n1 (configuration not stated) | x | 25µM | n | n | x
COC(=O)c1ccc(CSc2nc3c(cnn3-c3ccc(C)cc3)c(=O)[nH]2)o1 | 23µM | n | n | n | n
OCC1CN1C1CCCCC1 (configuration not stated) | n | n | n | n | n
C[C@@H]1CC2C3CC=C4C[C@@H](O)CC[C@]4(C)C3CC[C@]2(C)[C@H]1O (some centres not stated) | n | n | n | n | n
CCOC(=O)[C@]12Cc3cc(Cl)ccc3[C@H]1N(C1CCCCC1)C(=O)c1cc(OC)ccc12 | x | 2µM | 2.24µM | n | x
N#Cc1cn(C2OC(CO)C(O)C2O)c2ncnc(N)c12 (configuration not stated) | u | u | u | n | u
CSCCC(c1nnnn1Cc1ccccc1)N1CCC(n2c(=O)[nH]c3ccccc32)CC1 (configuration not stated) | x | 14µM | u | n | x
CCOc1ccccc1Oc1coc2cc(OC(=O)N(C)C)ccc2c1=O | n | n | x | n | n
Cc1ccc(NC(=O)Nc2ccc3nc(N4CCN(C)CC4)cc(C)c3c2)cc1F | n | u | n | n | n
CCOC(=O)[C@]12Cc3cc(C)ccc3[C@H]1N(C1CCCCC1)C(=O)c1ccccc12 | x | 3.55µM | 4.47µM | n | x
CCOc1cc2c(cc1OCC)-n1cccc1C(c1ccc(C(C)C)cc1)NC2 (configuration not stated) | 23µM | u | u | n | u
C/C=C1\C[C@H](C)[C@@](O)(CO)C(=O)OCC2=CCN3CC[C@@H](OC1=O)[C@@H]23 | x | n | x | x | x
Cc1ccc(C)c(N2CCN(c3ncnc4onc(C)c34)CC2)c1 | 13µM | n | u | n | n
C[C@]12CC[C@H]3C(CCC4(O)CC(O)CC[C@]34C=O)C1=CC[C@H]2c1ccc(=O)oc1 (some centres not stated) | u | u | x | n | n
CCN1/C(=C/C=C/C2=[N+](CC)c3ccccc3C2(C)C)C(C)(C)c2ccccc21 | x | 7.94µM | x | n | x
Cc1cccc(OP(=O)(NCc2ccccc2)Oc2cccc(C)c2)c1 | u | u | u | n | n
O=c1[nH]c2ccccc2n1C1CCN(C(CCc2ccccc2)c2nnnn2Cc2ccccc2)CC1 (configuration not stated) | x | 8.9µM | 8.9µM | n | x
COc1cc2c(cc1OC)C(C(=O)N(C)C1CCCCC1)C1CCCCN1C2=O (configuration not stated) | n | n | n | n | n
COc1ccc(C(=O)Nc2cccc(S(=O)(=O)NCc3ccco3)c2)cc1 | u | n | n | n | n
CCCOc1ccc(C(=O)Nc2ccc(-c3cc4ccccc4oc3=O)c(C)c2)cc1 | 5.8µM | u | u | n | n
CC1(C)C[C@H]2C=C(C=O)[C@]3(C=O)C[C@]3(C)[C@H]2C1 | u | 7.08µM | 3.55µM | n | n
Clc1ccc(COC(Cn2ccnc2)c2ccc(Cl)cc2Cl)cc1 (configuration not stated) | u | u | 35.5µM! | n | n
CC1CC(C)(O)CC(C(O)CC2CC(=O)NC(=O)C2)C1=O (configuration not stated) | 0.581µM | u | u | n | u
CNc1cc(Cl)c2nonc2c1[N+](=O)[O-] | u | 22µM | 28µM | n | u
O=C(CSc1nnc(NC(=O)c2cc(Br)ccc2Cl)s1)NCC1CCCO1 (configuration not stated) | n | n | n | u | n
CCNC(=O)[C@H]1O[C@@H](n2cnc3c(N)ncnc32)[C@H](O)[C@@H]1O | n | n | n | n | n
O=C(CCC(=O)N1CCC2(CC1)OCCO2)Nc1nnc(C(F)(F)F)s1 | n | n | n | n | n
COC(=O)c1ccc(COc2cc(C)cc3oc(=O)c4c(c23)CCCC4)o1 | u | n | n | n | n
CCCOc1ccccc1OCC(=O)N1CCN(CC(=O)N2CCOCC2)CC1 | x | n | x | n | x
